The results in this text go back to PubChem BioAssay.

Calls of active or inactive are those of the source.

The nature of experiment [1]: compounds binding Alexa647 anti-His antibody – biochemical, small-molecule microarray, 635 nm fluorescence, artefact control for SMM control protein annotation, primary screen (AID 1128).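 Further: score merges feature fluorescence with signal-to-noise for each printed compound spot.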 The following applies: higher = more signal.
In experiment [2] the test system is Human papillomavirus type 1a E7 protein (residues 1-88). Put plainly: HPV1a E7 small-molecule binders, primary screen, biochemical, small-molecule microarray, residues 1-88, 635 nm (AID 1129). Conditions: small-molecule microarray binding, fluorescence 635 nm; higher = more signal.
Experiment [3] deals with Focal adhesion kinase 1 (Homo sapiens) (UniProt Q05397). Put plainly: PTK2 protein binding on printed compound slides – biochemical, small-molecule microarray, 635/667 nm fluorescence, BSA, DTT, primary screen (AID 1130).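 Further: composite of spot emission at 667 nm and signal to noise over triplicate slides.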 The following applies: 635 nm fluorescence, higher = more signal.
Chain of Focal adhesion kinase 1 (Homo sapiens) (Q05397 whole entry, looked up): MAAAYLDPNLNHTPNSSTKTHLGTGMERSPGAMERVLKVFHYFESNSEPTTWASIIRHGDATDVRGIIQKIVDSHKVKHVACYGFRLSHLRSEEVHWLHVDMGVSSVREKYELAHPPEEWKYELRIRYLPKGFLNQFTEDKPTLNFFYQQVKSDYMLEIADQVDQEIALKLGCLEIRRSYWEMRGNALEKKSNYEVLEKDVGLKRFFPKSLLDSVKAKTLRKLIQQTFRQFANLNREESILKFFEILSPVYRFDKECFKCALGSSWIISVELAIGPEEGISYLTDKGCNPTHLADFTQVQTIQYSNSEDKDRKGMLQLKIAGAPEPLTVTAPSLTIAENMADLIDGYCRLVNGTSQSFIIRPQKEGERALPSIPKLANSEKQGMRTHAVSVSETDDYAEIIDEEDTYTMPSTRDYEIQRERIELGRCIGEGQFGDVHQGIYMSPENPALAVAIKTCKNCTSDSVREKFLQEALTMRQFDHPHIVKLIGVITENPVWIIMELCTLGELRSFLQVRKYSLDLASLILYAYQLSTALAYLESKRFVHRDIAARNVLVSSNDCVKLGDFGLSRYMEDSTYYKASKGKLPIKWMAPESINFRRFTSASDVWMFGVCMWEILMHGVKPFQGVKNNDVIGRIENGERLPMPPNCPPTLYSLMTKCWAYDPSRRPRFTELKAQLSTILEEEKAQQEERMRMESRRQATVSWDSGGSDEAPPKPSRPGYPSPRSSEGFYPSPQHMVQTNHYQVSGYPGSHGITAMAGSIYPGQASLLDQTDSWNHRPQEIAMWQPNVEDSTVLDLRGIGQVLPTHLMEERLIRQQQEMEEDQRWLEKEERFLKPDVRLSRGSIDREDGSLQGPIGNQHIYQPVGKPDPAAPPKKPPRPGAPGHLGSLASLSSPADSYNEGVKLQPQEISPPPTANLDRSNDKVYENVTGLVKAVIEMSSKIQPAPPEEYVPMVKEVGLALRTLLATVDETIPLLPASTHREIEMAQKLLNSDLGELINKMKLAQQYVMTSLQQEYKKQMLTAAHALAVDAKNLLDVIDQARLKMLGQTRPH
For experiment [4], the system named is Fibrinogen (Alexa647-labelled). Put plainly: Alexa647-fibrinogen binding to printed small molecules – biochemical, small-molecule microarray, 635/667 nm fluorescence, artefact control for SMM control-protein annotation, profiling panel (AID 1131).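 Further: z-score merges 667 nm fluorescence with per-spot signal-to-noise over triplicate slides.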 The following applies: fibrinogen-A647 binding fluorescence, higher = more signal.
Experiment [5] deals with Follistatin (Homo sapiens) (UniProt P19883). As to the kind of experiment: FST protein binding to printed compounds – biochemical, small-molecule microarray, 635/667 nm fluorescence, primary screen (AID 1132). Conditions: 635 nm fluorescence, higher = more signal.
Chain of Follistatin (Homo sapiens) (P19883 whole entry, looked up): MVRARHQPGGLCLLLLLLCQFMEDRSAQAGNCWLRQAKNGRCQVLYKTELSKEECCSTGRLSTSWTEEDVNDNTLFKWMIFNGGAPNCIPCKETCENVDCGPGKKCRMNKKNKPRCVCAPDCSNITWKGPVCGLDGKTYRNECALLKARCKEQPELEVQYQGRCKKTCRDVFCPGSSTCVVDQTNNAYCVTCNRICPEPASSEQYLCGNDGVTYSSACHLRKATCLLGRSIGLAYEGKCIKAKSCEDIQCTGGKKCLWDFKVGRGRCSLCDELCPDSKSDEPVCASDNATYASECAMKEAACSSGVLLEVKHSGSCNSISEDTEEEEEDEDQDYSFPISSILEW
The target in experiment [6] is Fibroblast growth factor 2 (Homo sapiens) (UniProt P09038). Put plainly: basic fibroblast growth factor binding to printed compounds – biochemical, small-molecule microarray, 635/667 nm fluorescence, primary screen (AID 1133). Conditions: FGF2, fluorescence 635/667, higher = more signal.
Chain of Fibroblast growth factor 2 (Homo sapiens) (P09038 whole entry, looked up): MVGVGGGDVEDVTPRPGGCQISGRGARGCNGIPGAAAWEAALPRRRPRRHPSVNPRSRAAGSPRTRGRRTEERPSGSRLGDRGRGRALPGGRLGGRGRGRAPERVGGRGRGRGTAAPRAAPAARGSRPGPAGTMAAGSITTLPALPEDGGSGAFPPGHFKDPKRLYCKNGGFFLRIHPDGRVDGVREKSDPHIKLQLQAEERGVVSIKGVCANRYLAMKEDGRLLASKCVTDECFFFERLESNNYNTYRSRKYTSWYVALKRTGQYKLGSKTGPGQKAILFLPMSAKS
Experiment [7] can be described thus: JC-1 mitochondrial potential readout, lung cancer cells – cell-based, A549, JC-1 fluorescence, basal, 24 h, 100 nL, profiling panel (AID 1138).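 Further: A549 lung adenocarcinoma cells under basal conditions with no added stimulus; test concentration not given here.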 The following applies: higher = more signal.
Another experiment relates to Lefty1. As to the kind of experiment: Lefty1 protein binding to printed compounds – biochemical, small-molecule microarray, 635/667 nm fluorescence, primary screen (AID 1139). Conditions: fluorescence 635/667, higher = more signal.
Experiment [8] concerns wheat germ agglutinin (Triticum aestivum), Alexa647-labelled. As to the kind of experiment: Alexa647-WGA lectin binding to printed small molecules – biochemical, small-molecule microarray, 635/667 nm fluorescence, artefact control for SMM control-protein annotation, profiling panel (AID 1140).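 Further: score merges 667 nm feature emission with signal to noise over triplicate slides.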 Conditions: WGA-A647 binding, 635 nm fluorescence, higher = more signal.
Experiment [9] deals with Luciferin 4-monooxygenase (Photinus pyralis) (UniProt P08659). As to the kind of experiment: inhibition of purified Photinus pyralis luciferase – biochemical, luminescence, purified enzyme, 2006 set, primary screen (AID 1141).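 Further: cell-free assay with purified firefly luciferase at 100 ng per well in PBS; test concentration not given here.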 The following applies: purified firefly luciferase, SteadyGlo luminescence, 30 min; higher = more signal, called active from +8 up or from −8 down.
Chain of Luciferin 4-monooxygenase (Photinus pyralis) (P08659 whole entry, looked up): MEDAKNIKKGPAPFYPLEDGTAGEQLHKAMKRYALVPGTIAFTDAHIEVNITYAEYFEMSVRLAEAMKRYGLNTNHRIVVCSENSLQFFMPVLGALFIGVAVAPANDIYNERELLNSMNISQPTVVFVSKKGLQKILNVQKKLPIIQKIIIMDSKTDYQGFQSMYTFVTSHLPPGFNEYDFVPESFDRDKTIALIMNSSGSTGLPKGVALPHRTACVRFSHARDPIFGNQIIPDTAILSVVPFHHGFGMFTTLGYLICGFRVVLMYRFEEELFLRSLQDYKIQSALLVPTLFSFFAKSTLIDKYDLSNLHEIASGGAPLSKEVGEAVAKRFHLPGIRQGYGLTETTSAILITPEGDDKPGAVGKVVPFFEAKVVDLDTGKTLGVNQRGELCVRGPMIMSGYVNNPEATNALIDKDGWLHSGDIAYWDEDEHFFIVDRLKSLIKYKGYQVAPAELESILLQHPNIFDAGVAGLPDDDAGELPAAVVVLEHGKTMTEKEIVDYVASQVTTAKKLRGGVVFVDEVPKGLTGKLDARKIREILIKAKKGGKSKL

For the compound `CC#CCO[Si](C#CCCCCCC)(C(C)C)C(C)C`, the composite z-score is -0.19 in experiment [1]; -0.419 in experiment [2]; -0.103 in experiment [3]; -1.49 in [4]; -2.99 in experiment [5]; -2.42 in [6]. Besides, the composite z-score in the experiment with Lefty1 is -1.93; in experiment [8], 0.064. In addition, the z-score in [7] was -0.996; in [9], 0.944 (inactive).
As to `C=CCC(OC(C)=O)[C@@H]1[C@@H](N(Cc2ccc(-c3cccc(C(F)(F)F)c3)o2)C(=O)c2cccc3ccccc23)c2cc(OCCCO)ccc2N1C(=O)c1ccc2ccccc2c1` (stereo not given in full), the composite z-score in experiment [1] is 0.272; in experiment [2], -0.582; in experiment [3], -0.118; in experiment [4], -0.425; in [5] it was 0.839; in experiment [6], 0.101. Besides, the values for the composite z-score (in the experiment on Lefty1; in [8]) were 0.429 and 0.0578, respectively. The z-score in experiment [7] was -0.251; in experiment [9], 1.05 (inactive).
Regarding `C=CCC(OC(C)=O)[C@@H]1[C@@H](N(Cc2cc3ccccc3o2)C(=O)Cc2ccc(OC)cc2)c2cc(OCCCO)ccc2N1C(=O)Cc1ccc2ccccc2c1` (stereo not given in full), the composite z-score is 0.305 in [1]; -0.866 in experiment [2]; 0.102 in [3]; 0.136 in experiment [4]; 0.279 in experiment [5]; -0.662 in experiment [6]. The composite z-score is -0.173 in the experiment on Lefty1 and 0.116 in [8]. Besides, the z-score in experiment [7] is 0.432; in experiment [9] it was -0.1 (inactive).
For `CCOC(=O)C1=CC[C@@H](c2ccc(F)cc2)N(S(=O)(=O)c2ccc(C)cc2)[C@H]1c1ccc([N+](=O)[O-])cc1`, the composite z-score in [1] was 0.353; in [2], 1.19; in experiment [3], 0.866; in [4], 0.954; in experiment [5], 0.283; in [6], -0.218. For the same compound, the composite z-score is 0.242 with Lefty1 and 0.742 in experiment [8]. Further, the values for the z-score in experiment [7] and in experiment [9] were 1.83 and 2.28 (inactive), respectively.
Take `COCCn1c(C(=O)N2CCCC2)cc2c1C[C@H]1CN(C(=O)c3ccccc3)[C@@](Cc3ccccc3)(C(=O)OC)[C@@H]21`: the composite z-score stood at 1.09 in experiment [1]; 0.822 in experiment [2]; 1.54 in experiment [3]; 0.948 in experiment [4]; 0.298 in experiment [5]; 0.121 in experiment [6]. For the same compound, the composite z-score worked out at 0.334 in the experiment with Lefty1 and 1.11 in experiment [8]. The values for the z-score in experiment [7] and in [9] were 0.109 and 2.58 (inactive), respectively.
With `C=CCC(OC(C)=O)[C@@H]1[C@@H](N(Cc2ccc(-c3ccccc3)cc2)C(=O)c2ccc(-c3ccccc3)cc2)c2cc(OCCCO)ccc2N1C(=O)c1ccc2ccccc2n1` (stereo not given in full), the composite z-score was -0.513 in experiment [1]; 0.907 in [2]; 0.879 in [3]; -0.239 in [4]; 0.548 in [5]; 0.051 in experiment [6]. Also, the composite z-score is -0.101 with Lefty1 and 0.152 in [8]. Further, the z-score was 1.61 in [7] and -1.46 (inactive) in [9].
Consider `CCOC(=O)C1=C[C@@H](C(C)(C)C)N(S(=O)(=O)c2ccc(C)cc2)[C@H]1c1ccccc1Cl`, for which the composite z-score in [1] is 1.31; in experiment [2], 1.2; in [3] it was 0.393; in experiment [4] it was 0.776; in [5] it was 0.953; in [6] it was 0.119. For the same compound, the composite z-score with Lefty1 turned out to be 0.386; in [8] it was 1.18. Further, the z-score in experiment [7] was 3.94; in experiment [9], 0.927 (inactive).
Take `CC(C)CNC(=O)[C@@]1(C)c2ccccc2C(=O)N(Cc2cc(F)cc(C(F)(F)F)c2)[C@H]1c1ccc(CO)cc1`: the composite z-score was 0.83 in experiment [1]; 0.85 in experiment [2]; 0.0301 in experiment [3]; 0.51 in experiment [4]; 1.16 in [5]; 0.803 in experiment [6]. The results for the composite z-score (in the experiment on Lefty1; in [8]) were 0.372 and 0.154, respectively. Also, the z-score in experiment [7] is 0.165; in experiment [9], 0.189 (inactive).
As to `CC=CC(O)C1C=CC2C(=O)N(C)C(=O)C2N1NC(=O)OC(C)(C)C` (stereo not given), the composite z-score is 0.831 in [1]; 0.347 in [2]; -0.116 in [3]; 0.516 in experiment [4]; 0.767 in experiment [5]; 0.812 in [6]. In addition, the composite z-score with Lefty1 is 0.0938; in experiment [8], 0.838. The z-score in experiment [7] was -0.559; in experiment [9], -0.645 (inactive).
With `C=CCC(OC(C)=O)[C@@H]1[C@@H](N(Cc2ccc(-c3cccc(C(F)(F)F)c3)o2)C(=O)Cc2ccc(OC)cc2)c2cc(OCCCO)ccc2N1C(=O)c1ccc2ccccc2n1` (stereo not given in full), the composite z-score in [1] is 0.292; in [2], -1.64; in experiment [3] it was -0.236; in experiment [4] it was -0.665; in [5], 0.767; in experiment [6] it was -0.149. Moreover, the composite z-score in the experiment with Lefty1 amounted to 0.0089; in experiment [8], 0.113. Also, the results for the z-score in experiment [7] and in experiment [9] were -0.448 and 0.471 (inactive), respectively.
For the compound `CCOC(=O)C1=CC[C@@H](c2ccccc2Cl)N(S(=O)(=O)c2ccc(C)cc2)[C@H]1c1cccc(OC)c1`, the composite z-score in [1] was 0.413; in [2], 1.05; in [3] it was 0.1; in [4] it was 0.737; in experiment [5], 0.176; in experiment [6], 0.0652. Further, the composite z-score is -0.0177 in the experiment with Lefty1 and 0.54 in experiment [8]. The z-score in experiment [7] was 0.0495; in [9], 0.658 (inactive).
On to `COc1ccc(CCNC(=O)[C@@H]2c3ccccc3C(=O)N(CC34CC5CC(CC(C5)C3)C4)[C@H]2c2ccc(CO)cc2)cc1`, for which the composite z-score in experiment [1] was found to be 1.3; in experiment [2], 1.15; in [3] it was 0.548; in experiment [4], 0.61; in [5], 1.07; in experiment [6], 1.47. The figures for the composite z-score (in the experiment on Lefty1; in experiment [8]) were 0.867 and 0.965, respectively. Moreover, the z-score is 0.125 in experiment [7] and 1.36 (inactive) in experiment [9].
As for `COc1ccc(C#Cc2ccc3c(c2)[C@]2(C(=O)N3)[C@H](C(=O)Nc3nc4ccccc4s3)[C@H]3C(=O)O[C@H](c4ccccc4)[C@H](c4ccccc4)N3[C@@H]2c2ccc(OCCO)cc2)cc1`, the composite z-score came out at 1.11 in [1]; 0.98 in experiment [2]; 0.266 in experiment [3]; 0.731 in experiment [4]; 1.38 in [5]; 0.83 in [6]. The composite z-score was found to be 0.949 in the experiment on Lefty1 and 1.29 in experiment [8]. For the same compound, the z-score in experiment [7] was -2.33; in experiment [9], -3.53 (inactive).
Consider `CC(C)C[C@H]1NC(=O)[C@H](Cc2ccccc2)NC(=O)[C@@]23C(=O)N[C@@H](Cc4ccccc4)C2[C@H](C)[C@@]2(C)O[C@H]2C3/C=C/C/C=C\CNC1=O` (stereo not given in full), for which the composite z-score in experiment [1] was determined as 0.701; in [2] it was 0.475; in experiment [3] it was 0.899; in experiment [4], 0.315; in experiment [5] it was 0.927; in [6] it was 1.01. In addition, the results for the composite z-score (with Lefty1; in experiment [8]) were 0.376 and 0.658, respectively. The z-score in experiment [7] was -0.000177; in [9] it was -0.179 (inactive).
